# Rows were chosen to be rich in hits. Some 0.49% of all compounds tested hit in one or more screens of this group.
# EPAC2 ag – qHTS for Agonist of cAMP-regulated guanine nucleotide exchange factor 4 (EPAC2): primary screen | EPAC2 activation, biochemical qHTS; response scale: 100% = 6.5 mM cAMP response | Potency, µM (titrated, usually from 154 µM), inactives show at the highest dose activation, actives largely listed as activators | 360,000 tested, 0.079% active | AID 720711, 2013; also: nearly all actives have a fitted effect of over 50% in size
# Target sequence (Q8WZA2 whole entry, looked up): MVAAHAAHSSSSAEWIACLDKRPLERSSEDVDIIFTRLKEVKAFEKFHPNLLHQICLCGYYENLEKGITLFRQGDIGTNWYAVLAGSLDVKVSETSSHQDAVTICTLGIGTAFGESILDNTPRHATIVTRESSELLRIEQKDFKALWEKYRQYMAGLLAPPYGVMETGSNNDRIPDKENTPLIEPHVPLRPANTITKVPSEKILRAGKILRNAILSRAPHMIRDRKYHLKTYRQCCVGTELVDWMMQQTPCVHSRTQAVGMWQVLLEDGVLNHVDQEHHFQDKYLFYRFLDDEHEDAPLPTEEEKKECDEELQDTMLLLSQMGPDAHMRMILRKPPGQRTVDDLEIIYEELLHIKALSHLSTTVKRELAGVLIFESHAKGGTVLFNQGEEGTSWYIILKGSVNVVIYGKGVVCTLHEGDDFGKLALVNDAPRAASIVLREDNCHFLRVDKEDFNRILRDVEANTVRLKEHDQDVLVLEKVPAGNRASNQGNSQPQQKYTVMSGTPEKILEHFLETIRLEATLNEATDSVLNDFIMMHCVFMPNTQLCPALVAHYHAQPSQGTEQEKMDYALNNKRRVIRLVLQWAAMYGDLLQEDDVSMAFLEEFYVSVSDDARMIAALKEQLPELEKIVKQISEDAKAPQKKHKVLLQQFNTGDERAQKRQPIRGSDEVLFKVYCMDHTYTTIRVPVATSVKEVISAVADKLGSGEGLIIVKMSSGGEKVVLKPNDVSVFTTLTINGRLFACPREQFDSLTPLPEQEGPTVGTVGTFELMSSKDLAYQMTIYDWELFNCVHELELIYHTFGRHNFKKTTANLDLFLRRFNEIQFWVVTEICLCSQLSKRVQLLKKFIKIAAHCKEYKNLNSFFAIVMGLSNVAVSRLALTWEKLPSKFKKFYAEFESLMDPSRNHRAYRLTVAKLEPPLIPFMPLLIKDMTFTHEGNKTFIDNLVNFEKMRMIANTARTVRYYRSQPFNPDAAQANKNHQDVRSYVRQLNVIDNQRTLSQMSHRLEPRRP
#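 qHTS, titration series. 100 nM EPAC2 / 250 nM Rap1B-BODIPY-GDP / 50 uM GDP; RT; ex 480/em 540 nm, 5-min reads to 30 min. Norm. to 6.5 mM cAMP = activation.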
# EPAC1 antag – qHTS for Antagonist of cAMP-regulated guanine nucleotide exchange factor 3 (EPAC1): primary screen; 360,000 tested, 0.14% active; Potency, µM (doses to about 115 µM), without a hit: at the top dose activity change, negative = inhibition, hits mostly inhibitors; Rap guanine nucleotide exchange factor 3 (Homo sapiens), O95398; EPAC1 GEF assay, Rap1b-BODIPY-GDP exchange fluorescence;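 also: plate controls were vehicle for no effect and positive control for full effect; nearly all actives have a fitted effect of over 50% in size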
# USP1 inh – Inhibitors of USP1/UAF1: Primary Screen. Ubiquitin carboxyl-terminal hydrolase 1 (Homo sapiens), O94782. recombinant USP1/UAF1, Ub-Rhodamine cleavage fluorescence. Potency, µM (doses to about 57.1 µM), for the others: top-dose activity change, negative = inhibition, hits mostly inhibitors. 390,000 tested, 0.23% active. AID 743255, 2014; also: % is scaled to controls: 0 for no effect and ±100 for the full control effect; nearly all actives have a fitted effect of over 60% in size
#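 USP1/UAF1 complex at 1 nM was preincubated with compound for 15 min at room temperature, then Ub-Rho substrate (150nM final) was added. Fluorescence (480/540 nm) was read kinetically, 6 reads every 60 seconds.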
# EPAC2 antagonist – qHTS for Antagonist of cAMP-regulated guanine nucleotide exchange factor 2 (EPAC2): primary screen. Potency, µM (doses to about 114 µM), for inactives: at the highest dose activity, negative = inhibition, most hits filed as inhibitors. EPAC2 GEF exchange of Rap1B-BODIPY-GDP, fluorescence. Rap guanine nucleotide exchange factor 4 (Homo sapiens), Q8WZA2. 360,000 tested, 0.18% active; also: % is scaled to controls: 0 for no effect and ±100 for the full control effect; nearly all actives have a fitted effect of over 45% in size
# EPAC1 agonist – qHTS for Agonist of cAMP-regulated guanine nucleotide exchange factor 3 (EPAC1): primary screen | EPAC1 agonist qHTS, biochemical assay; response scale: 100% = response to 6.5 mM cAMP | Rap guanine nucleotide exchange factor 3 (Homo sapiens), O95398 | Potency, µM (top dose mostly 154 µM), for the others: at the top dose activation, actives largely listed as activators | 360,000 tested, 0.073% active; also: nearly all actives have a fitted effect of over 60% in size
#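 Normalized to 6.5 mM cAMP, activity reflects EPAC1-catalysed release of BODIPY-GDP from Rap1B, followed kinetically over 30 min at 480 nm excitation, 540 nm emission. Reaction contained 100 nM EPAC1, 250 nM Rap1B-BODIPY-GDP, 50 uM GDP.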
# Active calls of the source: *; i = inactive; ? = inconclusive; nt = no result shown; + = active, no number; [ ] = dose if it differs, or a comment. Calls follow the shape of the dose curve; as a rule, active = well fitted curve in the direction sought with a large enough effect; inconclusive = small, poorly fitted or top-dose-only effect, or another doubt; inactive = no such curve, though single readings can be large; an effect the other way counts as inactive or inconclusive. Potency is read from the fitted curve at half-maximal effect.
SMILES,EPAC2 ag,EPAC1 antag,USP1 inh,EPAC2 antagonist,EPAC1 agonist
O=C1C=C(c2c(O)ccc3ccccc23)c2ccccc2C1=O,29%,35µM*,28µM*,?,15%
COc1ccc(C2=CC(=O)C[C@H](CN3C(=O)c4ccccc4C3=O)N(C(=O)OC(C)(C)C)O2)cc1,-6%,-9%,-17%,?,-2%
CC(C)(C)/C(O)=C/c1nc2ccccc2[nH]c1=O,4%,-4%,-12%,-2%,3%
Cc1ccc(NC(=O)Cc2ccc(-n3c(C)nc4cccnc43)cc2)c(Cl)c1,nt,nt,4%,nt,nt
CC1=CC2=NC(=O)/C(=C\c3cc(C)n(-c4cccc(Cl)c4)c3C)C(=N)N2O1,12%,-29%,-2%,-1%,8%
Cc1cc(NS(=O)(=O)c2ccc(NC(=O)COc3c(C)cc(Br)cc3C)cc2)no1,-8%,-4%,-12%,18µM*,-1%
COc1cccc(COC(=O)c2ccc3c(c2)NC(=O)C(C)S3)c1OC (stereo not given),-8%,-18%,-1%,-5%,-13%
Cc1cccc2nc(-c3ccccn3)c(Nc3ccccc3)n12,nt,nt,-13%,nt,nt
CCOc1ccc(CCNC(=O)c2nn(C)c3c2CSc2ccccc2-3)cc1,nt,nt,-15%,nt,nt
Cc1cc(C)cc(NC(=O)CCN2C(=O)c3ccccc3Sc3ncccc32)c1,nt,nt,11%,nt,nt
Cn1cc(C(=O)NCCc2ccccc2)c(=O)c2cc(S(=O)(=O)N3CCCCC3)ccc21,nt,nt,-2%,nt,nt
Oc1ccc(Br)cc1C=Nc1cccn2cc(-c3ccccc3)nc12,-17%,0%,-2%,79µM*,2%
C/C(CC(=O)Nc1ccc2ccccc2c1)=N\NC(=O)c1cnccn1,-1%,55%,-3%,-6%,40µM*
CCc1ccc(NC(=O)c2cnn(-c3c(C)cccc3C)c2C2CCN(C(=O)OC(C)(C)C)CC2)cc1,nt,nt,-18%,nt,nt
Oc1ccc(NCc2ccc(OCc3ccccc3Cl)cc2)cc1,nt,nt,32µM*,nt,nt
Cc1ccc(S(=O)(=O)/N=C2/NC(=O)/C(=C\c3cc(Br)cc(Br)c3O)S2)cc1,0%,?,?,79µM*,-2%
COc1cccc(CNC(=O)C2CCCN(S(=O)(=O)c3ccc4c(ccn4C)c3)C2)c1OC (stereo not given),nt,nt,-23%,nt,nt
Cc1cccc(NC2=C(NCCO)C(=O)c3ccccc3C2=O)c1,12%,25%,32µM*,-5%,7%
CCN(CC)CCCNc1ccc2ncn3c4ccc(O)cc4c(=O)c1c23,-13%,9%,28µM*,60%,21%
O=C(CSc1nc2nc(-c3cccs3)cc(C(F)(F)F)c2c(=O)[nH]1)Nc1ccc(F)c(F)c1,-8%,79µM*,-21%,-22%,-10%
NS(=O)(=O)c1ccc(NCc2ccccc2OCc2ccccc2F)cc1,14%,9%,-14%,0%,22%
N#Cc1cc(C(=O)c2cc(F)ccc2O)cn(-c2nccs2)c1=O,112µM*,36%,25µM*,76%,?
O=C(O)c1cccc(S(=O)(=O)Nc2cc(Cl)ccc2Cl)c1,8%,-16%,-10%,-3%,9%
N#Cc1c(NC(=O)C2CC=CCC2C(=O)O)sc2c1CCCCCC2 (stereo not given),2%,79µM*,2%,-26%,11%
COc1ccc(-c2cc3ccccc3c(=O)o2)cc1,15%,-10%,nt,-6%,2%
SMILES,EPAC2 ag,EPAC1 antag,USP1 inh,EPAC2 antagonist,EPAC1 agonist
O=C(c1ccc2c(c1)CCN2S(=O)(=O)c1ccc(Cl)cc1)N1CCN(c2ccc(F)cc2)CC1,nt,nt,-17%,nt,nt
COc1ccc(CNC(=O)c2ccc(CN3C(=O)C(C)=C(c4ccc(C)cc4)S3(=O)=O)cc2)cc1,nt,nt,7%,nt,nt
CCN(CC)c1ccc(/C=C(/C#N)C(=O)NCc2ccccc2)o1,26%,3%,32µM*,14%,5%
CC(=O)Nc1ccc(Nc2c3c4c(cccc4n(C)c2=O)C(=O)c2ccccc2-3)cc1,112µM*,35%,?,11%,?
CCCC(=O)NC(c1ccc(C(C)C)cc1)c1ccc2cccnc2c1O (stereo not given),-4%,-7%,-13%,0%,9%
Nc1ncnc2c1nc(Sc1ccc(Cl)cc1)n2[C@@H]1O[C@@H]2COP(=O)(O)O[C@H]2[C@H]1O,?,?,-5%,2.8µM*,?
O=C(CN1C(=O)/C(=C2/SC(=S)N(CCS(=O)(=O)O)C2=O)c2ccccc21)Nc1cccc(C(F)(F)F)c1,-6%,40µM*,-5%,56µM*,0%
CCc1noc(-c2ccc(NC(C)c3ccccc3)c([N+](=O)[O-])c2)n1 (stereo not given),nt,nt,-12%,nt,nt
O=C(NC[C@@H]1CCCO1)c1cccc2c1C(=O)c1ccc(N3CCOCC3)cc1S2(=O)=O,8%,-3%,-26%,-9%,0%
CC[n+]1c(/C=C/C=C/N(C(C)=O)c2ccccc2)sc2cc(OC)ccc21,?,141%,28µM*,46%,100µM*
COc1cc(Nc2ncc3c(n2)CCN(Cc2cc(F)cc(F)c2)C3)cc(OC)c1,nt,nt,-18%,nt,nt
CCOC(=O)CSc1nc2sc3c(c2c(=O)n1-c1ccccc1)CCC(C(C)(C)C)C3 (stereo not given),nt,nt,-31%,nt,nt
NNc1nc(C(F)(F)F)nc2ccccc12,1%,2%,-4%,5%,4%
Cc1cc(C(=O)c2cccs2)c(N)s1,-1%,1%,-27%,-1%,2%
Nc1ccc2cc3[nH]c4cc(N)ccc4c3nc2c1,56µM*,i,?,231%,89µM*
COc1cc(OC)c(OC)cc1/C=C1\Oc2cc(OCC(=O)N3Cc4ccccc4C[C@H]3C(=O)O)ccc2C1=O,17%,-27%,14µM*,-3%,6%
CCCCCCCCCCCCN1[C@@H](CC(=O)O)c2cc(C(F)(F)F)ccc2S1(=O)=O,-12%,79µM*,?,?,-39%
CCc1cccc(NC(=O)Cn2c(=O)n3nc(-c4cccc(F)c4)nc3c3ccccc32)c1,nt,nt,-7%,nt,nt
O=C(Nc1ccc2nc(-c3ccco3)c(-c3ccco3)nc2c1)NC1CC1,6%,50µM*,?,13%,1%
CC1CCCCN1c1nnc(NC(=O)Nc2ccccc2F)s1 (stereo not given),nt,nt,8%,nt,nt
COC1=C(N)C(=O)c2nc(-c3nc(C(=O)O)c(C)c(-c4ccc(OC)c(OC)c4O)c3N)ccc2C1=O,8%,-11%,11µM*,-18%,3%
O=C(CC(c1ccccc1)c1ccccc1)Nc1ccc(Cl)cn1,6.3µM*,-9%,-15%,-15%,16%
CC(=O)N1c2ccc(S(=O)(=O)NCC3CCC(C(=O)Nc4cccc(F)c4)CC3)cc2CC1C (stereo not given),nt,nt,4%,nt,nt
Cc1cccc(C)c1OC(=O)c1ccccc1,7%,-8%,-2%,50µM*,-1%
